Here are results for 9 compounds from PubChem BioAssay (NCI).

Among the test systems are EKVX NSCLC; SN12C renal; UO-31 renal; TK-10 renal; ACHN renal; CAKI-1 renal; CCRF-CEM leukemia; MOLT-4 leukemia; SR leukemia; RPMI-8226 leukemia; OVCAR-8 ovarian; OVCAR-5 ovarian; OVCAR-4 ovarian; SK-OV-3 ovarian; IGROV1 ovarian; OVCAR-3 ovarian; HS 578T breast; NCI/ADR-RES ovarian; A498 renal.
Holding throughout (assay): NCI-60 one-dose screen, 48 h (100 = growth as untreated, 0 = no growth, -100 = all killed)
Common to all, as to details: 10 µM unless noted

About 83,000 compounds went through this panel and 20% of them were active in at least one assay; those are over-represented in the sample as a whole.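 Testing used 96-well plates and a 48-hour single-concentration exposure. Example: -40 means 40% of the starting cells died.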 Unmarked numbers belong to inactive results. The source made the active and inactive calls. The calls were made as follows: active = growth percent below 10; inactive = the rest.

On to `COc1ccc(/C=C2\C=C(c3ccccc3)N(CCc3ccccc3)C2=O)cc1OC`, for which the growth in the assay on EKVX NSCLC is 56.1%; in the assay on SN12C renal it was 53%; in the assay on UO-31 renal, -47.5% (active); with TK-10 renal, -3.91% (active); in the assay on ACHN renal it was -32.5% (active); with CAKI-1 renal, 62%. The growth was 57.6% in the assay on CCRF-CEM leukemia; 34% with MOLT-4 leukemia; -1.98% (active) in the assay with SR leukemia; 70.6% with RPMI-8226 leukemia; 25.9% in the assay on OVCAR-8 ovarian; 67.2% with OVCAR-5 ovarian. Besides, the growth was -5.49% (active) in the assay on OVCAR-4 ovarian; -30.3% (active) in the assay on SK-OV-3 ovarian; 49% with IGROV1 ovarian; 28% in the assay with OVCAR-3 ovarian; 13.1% in the assay on HS 578T breast; 31.6% in the assay on NCI/ADR-RES ovarian.
With `CCNCCNc1cc(C2CCCC2)c(C#N)c2nc3ccccc3n12`, the growth is 38% in the assay with EKVX NSCLC; 46.3% with SN12C renal; -74.9% (active) with UO-31 renal; -24.7% (active) with TK-10 renal; -34.7% (active) in the assay with ACHN renal; 75.4% in the assay with A498 renal. Besides, the growth in the assay with CCRF-CEM leukemia was -8.07% (active); in the assay with SR leukemia it was -4.31% (active); in the assay with RPMI-8226 leukemia, 1.72% (active); in the assay with OVCAR-8 ovarian it was 28.6%; with OVCAR-5 ovarian it was 71.2%; in the assay on OVCAR-4 ovarian, -13.5% (active). In addition, the growth is 40.5% in the assay with SK-OV-3 ovarian; 43.7% in the assay on IGROV1 ovarian; -82% (active) in the assay with OVCAR-3 ovarian; -6.97% (active) in the assay with HS 578T breast; 33.1% with NCI/ADR-RES ovarian.
`O=C1Nc2ccccc2SC1C1SC(=S)N(Cc2ccccc2)C1=O` (configuration not stated): the growth is 105% in the assay on EKVX NSCLC; 99.5% in the assay with SN12C renal; 73.1% with UO-31 renal; 21.8% in the assay with TK-10 renal; 108% in the assay on ACHN renal; 109% with A498 renal. Moreover, the growth with CCRF-CEM leukemia was 51.1%; in the assay on MOLT-4 leukemia, 67.3%; in the assay with SR leukemia, -12.1% (active); in the assay with RPMI-8226 leukemia it was -21.7% (active); in the assay on OVCAR-5 ovarian it was 104%; in the assay with OVCAR-4 ovarian, 59.8%. For the same compound, the growth in the assay on SK-OV-3 ovarian was 118%; in the assay on IGROV1 ovarian, 96.5%; with OVCAR-3 ovarian, -5.62% (active); in the assay on HS 578T breast it was 27%; in the assay on NCI/ADR-RES ovarian it was 104%.
`O=C1CSC(c2ccccc2O)N1c1nnc(Cn2cnnc2)o1` (configuration not stated): the growth in the assay with EKVX NSCLC is 81.8%; with SN12C renal it was 79.6%; with TK-10 renal, 145%; in the assay on ACHN renal, 89.4%; with CAKI-1 renal it was 71.3%; in the assay with A498 renal, 106%. Further, the growth is 61.5% in the assay on MOLT-4 leukemia; 72.4% with SR leukemia; 71.1% in the assay on RPMI-8226 leukemia; 78.1% in the assay with OVCAR-5 ovarian; 86.4% with OVCAR-4 ovarian; 88.3% in the assay on SK-OV-3 ovarian. In addition, the growth is 73.9% in the assay on IGROV1 ovarian, 91.2% in the assay with OVCAR-3 ovarian, 88.1% in the assay on HS 578T breast and 68.9% in the assay on NCI/ADR-RES ovarian.
With `C[C@@H]1C(=O)N(C[C@H](Cc2ccccc2)N(Cc2ccccc2)Cc2ccccc2)[C@]1(Cc1ccccc1)C(=O)OC(C)(C)C`, the growth in the assay with EKVX NSCLC is 53.2%; with SN12C renal, 56.8%; in the assay with UO-31 renal, 41.2%; in the assay on TK-10 renal, 50.5%; in the assay on ACHN renal, 63.9%; in the assay on CAKI-1 renal, 55.2%. For the same compound, the growth in the assay on CCRF-CEM leukemia was 70%; with MOLT-4 leukemia it was 63.8%; with SR leukemia, 56.2%; with RPMI-8226 leukemia, 36.8%; in the assay on OVCAR-8 ovarian, 66.7%; in the assay on OVCAR-5 ovarian, 109%. Further, the growth with OVCAR-4 ovarian is 28.8%; in the assay with SK-OV-3 ovarian, 73.1%; in the assay on IGROV1 ovarian, 77.5%; in the assay with OVCAR-3 ovarian it was 54.5%; with HS 578T breast, 73%; with NCI/ADR-RES ovarian, 69%.
As for `C[C@@H]1C(=O)N(C[C@@H](Cc2ccccc2)NC(=O)OCc2ccccc2)[C@]1(Cc1ccccc1)C(=O)OCc1ccccc1`, the growth in the assay on EKVX NSCLC was 18.1%; in the assay on UO-31 renal, 8.74% (active); in the assay with TK-10 renal, 21.4%; in the assay on ACHN renal it was 22.3%; in the assay with CAKI-1 renal, 34.8%; with A498 renal it was -13.8% (active). Further, the growth with CCRF-CEM leukemia is 67.3%; in the assay on MOLT-4 leukemia it was 6.42% (active); in the assay on SR leukemia it was 16.6%; in the assay with RPMI-8226 leukemia it was 19.6%; in the assay with OVCAR-8 ovarian, 40.2%; in the assay with OVCAR-5 ovarian, 69.1%. The growth in the assay with OVCAR-4 ovarian was 1.48% (active); in the assay with SK-OV-3 ovarian, 54.5%; in the assay on IGROV1 ovarian, 57.4%; in the assay on OVCAR-3 ovarian, 43.3%; in the assay on HS 578T breast, 55.2%; in the assay on NCI/ADR-RES ovarian, 21%.
As for `O=C(O)CC1Sc2ccccc2NC1=O` (configuration not stated), the growth in the assay on EKVX NSCLC was 113%; in the assay with SN12C renal, 102%; with UO-31 renal it was 86.3%; in the assay on TK-10 renal it was 149%; with ACHN renal, 95.5%; with CAKI-1 renal, 72.8%. The growth with A498 renal is 124%; in the assay on CCRF-CEM leukemia it was 107%; in the assay on MOLT-4 leukemia, 92.5%; with SR leukemia, 61.1%; with RPMI-8226 leukemia, 96%; in the assay with OVCAR-5 ovarian it was 83.9%. The growth is 128% with OVCAR-4 ovarian; 106% with SK-OV-3 ovarian; 93.6% in the assay with IGROV1 ovarian; 110% in the assay on OVCAR-3 ovarian; 133% with HS 578T breast; 88.2% with NCI/ADR-RES ovarian.
Turning to `O=C1CSC(c2ccccc2Cl)N1c1nnc(Cn2cnnc2)o1` (configuration not stated), the growth in the assay with EKVX NSCLC was 60.7%; in the assay with SN12C renal, 82%; in the assay with UO-31 renal it was 66.4%; in the assay on TK-10 renal, 91.1%; with ACHN renal, 73.6%; in the assay on A498 renal it was 75.5%. The growth with CCRF-CEM leukemia was 43.4%; in the assay with MOLT-4 leukemia, 20.2%; with SR leukemia, -23.1% (active); with RPMI-8226 leukemia it was 55.1%; in the assay on OVCAR-5 ovarian, 63%; in the assay with OVCAR-4 ovarian, 68.6%. Also, the growth is 49% in the assay on SK-OV-3 ovarian; 74.7% in the assay with IGROV1 ovarian; 44.1% in the assay on OVCAR-3 ovarian; 82.3% in the assay with HS 578T breast; 8.38% (active) in the assay with NCI/ADR-RES ovarian.
Take `CCNCCNc1cc(-c2cccc(C(F)(F)F)c2)c(C#N)c2nc3ccccc3n12`: the growth with EKVX NSCLC was -89.5% (active); in the assay with UO-31 renal, -81.8% (active); in the assay on TK-10 renal it was -92.9% (active); in the assay on ACHN renal, -100% (active); with CAKI-1 renal it was -70.8% (active); with A498 renal, 81.4%. For the same compound, the growth in the assay on CCRF-CEM leukemia was -12.3% (active); in the assay on MOLT-4 leukemia it was -33.2% (active); with SR leukemia, -37.5% (active); in the assay on RPMI-8226 leukemia it was -29.3% (active); in the assay with OVCAR-8 ovarian, -39.7% (active); in the assay with OVCAR-5 ovarian, -79.3% (active). Further, the growth in the assay on OVCAR-4 ovarian was -83% (active); with SK-OV-3 ovarian, -97.2% (active); in the assay on IGROV1 ovarian, -74.2% (active); with OVCAR-3 ovarian it was -86.7% (active); in the assay on HS 578T breast it was -48.3% (active); in the assay on NCI/ADR-RES ovarian, -55% (active).
